# Experimental data as given in the supplement of paper PMC10127200.
# Counter-ions that a name gives are not always drawn.
# How the values were obtained:
# Test in all cases: Euclidean distance of Cell Painting phenotypic profile (signed KS, 77 features) to DMSO centroid (dimensionless distance); higher = stronger phenotypic change vs DMSO (phenoactivity)
# Details in all cases: 48 h; 5 or 10 uM (library dependent)
# 786-O = system: 786-O
# Outline: (§1)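 Library compounds were applied at 10 or 5 uM, depending on the library, with 0.1% DMSO final, for 48 h to five cancer lines and a healthy fibroblast line. After staining, cells were imaged confocally at 20X across 9 fields per well, and Harmony extracted 77 features, each scored as a signed Kolmogorov-Smirnov statistic against vehicle wells on the same plate. Phenoactivity is the Euclidean distance between each profile and the median vehicle profile, with profiles first plate-position corrected, correlation-weighted and averaged over replicates at the top dose.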
# A549 = system: A549
# Outline: as §1
# DU145 = system: DU145
# Outline: as §1
# FB = system: FB
# Outline: as §1
# HEPG2 = system: HEPG2
# Outline: as §1
# OVCAR4 = system: OVCAR4
# Outline: as §1
Structure (SMILES),Euclidean distance (786-O),Euclidean distance (A549),Euclidean distance (DU145),Euclidean distance (FB),Euclidean distance (HEPG2),Euclidean distance (OVCAR4)
CN1[C@@H]2C[C@@H](OC(=O)[C@H](CO)c3ccccc3)C[C@H]1[C@@H]1O[C@@H]12 [Scopolamine HBr trihydrate],1.03,1.25,1.17,1.06,0.452,0.796
C[C@@H]1O[C@@H](O[C@H]2C[C@@H](O)[C@]3(CO)[C@H]4[C@H](O)C[C@]5(C)[C@@H](C6=CC(=O)OC6)CC[C@]5(O)[C@@H]4CC[C@]3(O)C2)[C@H](O)[C@H](O)[C@H]1O [Ouabain],6.72,6.03,6.56,4.56,3.34,7.06
CCC12C=CCN3CC[C@@]4(c5ccc(OC)cc5N(C)[C@H]4[C@@](O)(C(=O)OC)[C@@H]1OC(C)=O)[C@@H]32 (stereo partly specified) [Vindoline],1.01,0.491,0.771,0.943,0.607,0.946
CC(O)(CS(=O)(=O)c1ccc(F)cc1)C(=O)Nc1ccc(C#N)c(C(F)(F)F)c1 (stereo unspecified) [Bicalutamide],1.1,1.04,0.992,1.28,0.832,1.65
CCC(COC(=O)c1cc(OC)c(OC)c(OC)c1)(c1ccccc1)N(C)C (stereo unspecified) [Trimebutine],0.93,0.4,0.604,0.704,1.26,0.747
c1ccc2c(c1)Sc1ccccc1N2CC1CN2CCC1CC2 (stereo unspecified) [Mequitazine],2.14,1.44,1.35,2.64,2.43,1.19
"CN1CCc2cc3c(cc2C1C1OC(=O)c2c1ccc1c2OCO1)OCO3 (single isomer, unassigned; (+)) [(+)-Bicuculline]",1.27,0.94,0.878,0.836,0.778,1.48
CN[C@@H]1[C@@H](O)[C@@H](O[C@@H]2[C@@H](O)[C@H](O[C@H]3O[C@H]([C@@H](C)O)[C@@H](O)[C@H](O)[C@H]3N)[C@@H](N)C[C@H]2N)OC[C@]1(C)O [Geneticin (G418 Sulfate)],1.73,0.917,1.4,1.24,1.23,1.53
Cc1cc(SCc2sc(-c3ccc(C(F)(F)F)c(F)c3)nc2C)ccc1OCC(=O)O,0.634,1.17,0.823,1.08,2.24,0.807
O=C(Oc1ccc([N+](=O)[O-])cc1)N1CCC(C(O)(c2ccc3c(c2)OCO3)c2ccc3c(c2)OCO3)CC1,1.24,1.34,1.4,1.86,1.15,1.12
CC(=O)OC12COC1CC(O)C1(C)C(=O)C(O)C3=C(C)C(O)CC(O)(C(OC(=O)c4ccccc4)C21)C3(C)C (stereo unspecified) [10-Deacetylbaccatin-III],1.79,1.11,0.834,1.7,1.38,1.4
C[C@@H]1CC[C@H]2[C@@H](C)C(=O)O[C@@H]3O[C@@]4(C)CC[C@@H]1[C@]32OO4 [Artemisinin],1.18,1.01,1.43,0.903,1.24,1.25
Cc1cccc(C)c1NC(=O)CN1CCCC1=O [Nefiracetam],1.15,0.499,–,0.708,1.11,1.2
O=C(O)CNC(=O)c1c(O)c2ccccc2n(Cc2ccccc2)c1=O,0.98,0.849,1.14,1.06,0.682,0.719
CCN(CC)C(=O)c1ccc(C2=CC3(CCNCC3)Oc3cccc(O)c32)cc1,0.588,1.87,0.833,0.776,1.75,0.973
CC(C)(C)[C@]1(O)CC2OC(=O)CC23C(=O)OC2OC(=O)[C@H](O)C231 (stereo partly specified) [Bilobalide],1,1.09,0.515,0.78,0.996,1.47
O=c1[nH]c2ccccc2n1C1CCN(CCCC(c2ccc(F)cc2)c2ccc(F)cc2)CC1 [Pimozide],1.83,3.09,1.3,1.12,0.874,0.955
COc1ccc(C(CN(C)C)C2(O)CCCCC2)cc1 (stereo unspecified) [Venlafaxine],0.992,0.49,–,0.691,0.558,1.02
CCC1(C)CC(=O)NC(=O)C1 [Bemegride],0.845,0.616,0.948,0.603,0.381,0.793
CCCCCCCCC(=O)NCc1ccc(O)c(OC)c1 [Nonivamide],1.37,0.987,–,0.925,0.607,1.31
CO[C@]12C[C@@H](COC(=O)c3cncc(Br)c3)CN(C)[C@@H]1Cc1cn(C)c3cccc2c13 [Nicergoline],1.37,0.701,–,0.963,0.72,0.762
c1ccc2c(c1)Nc1ccccc1S2 [Phenothiazine],0.657,0.876,0.829,1.1,1.4,0.881
CC(C)OC(=O)[C@H](C)N[P@](=O)(CO[C@H](C)Cn1cnc2c(N)ncnc21)Oc1ccccc1 [Tenofovir Alafenamide (GS-7340)],1.71,1.16,1.44,1.85,2.92,1.58

Structure (SMILES),Euclidean distance (786-O),Euclidean distance (A549),Euclidean distance (DU145),Euclidean distance (FB),Euclidean distance (HEPG2),Euclidean distance (OVCAR4)
CN1C(=O)CCS(=O)(=O)C1c1ccc(Cl)cc1 (stereo unspecified) [Chlormezanone],1.52,0.681,–,0.695,0.59,1.23
COC1=C[C@@H]2[C@@H]3Cc4ccc(OC)c(O)c4[C@]2(CCN3C)CC1=O [Sinomenine],0.934,0.651,–,0.89,0.668,0.854
CC(C)C(Br)C(=O)NC(N)=O (stereo unspecified) [Bromisoval],1.54,0.435,2.15,0.988,0.659,0.646
COc1cc(C)[nH]c(=O)c1CNC(=O)c1c(C)n([C@H](C)C2CCN(CC(F)(F)F)CC2)c2ccccc12,1.35,1.09,–,1.42,0.588,0.987
O=C/C=C/c1ccccc1 [Cinnamaldehyde],1,0.658,0.988,0.954,1.14,0.848
CCN1C[C@]2(OC(=O)c3ccccc3NC(C)=O)CC[C@H](OC)[C@@]34[C@@H]2C[C@@H]([C@@H]13)[C@@]1(O)C[C@H](OC)[C@H]2C[C@@H]4[C@]1(O)[C@H]2OC [Lappaconitine],0.914,0.59,–,1.1,0.579,1.35
CN1CCCCC1Cn1cc(C(=O)c2cc([N+](=O)[O-])ccc2I)c2ccccc21 (stereo unspecified),0.823,1.18,1.02,1.47,–,1.19
C=CC(=O)N[C@H]1C=C(C)c2c(-c3cnc4ccccc4c3)c3c(N)ncnc3n2C1,1.49,1.6,–,1.95,1.26,1.39
C[C@]12CCC(=O)C(O)=C1CC[C@@H]1[C@@H]2CC[C@]2(C)C(=O)CC[C@@H]12 [Formestane],1.02,0.913,–,1.08,0.763,0.703
CC(=O)Nc1ccc(Cc2ccc(NC(C)=O)cc2)cc1,1.08,2.27,0.674,0.9,0.667,1.25
O=c1cccc2n1C[C@@H]1CNC[C@H]2C1 [Cytisine],1.35,0.65,–,1.05,1.09,2.07
NCCCNCCSP(=O)(O)O [Amifostine],2.98,1.18,1.66,1.8,1.22,1.31
O=C(O)c1nn(Cc2ccc(Cl)cc2Cl)c2ccccc12 [Lonidamine],0.877,1.12,–,1.09,0.957,1.52
Cc1cccc([C@H](C)c2c[nH]cn2)c1C [Dexmedetomidine],0.401,0.732,0.547,0.876,0.546,1.12
COc1ccc(C(=O)N2CCCC2=O)cc1 [Aniracetam],0.962,1.09,–,1.01,0.635,1.07
Oc1ccc(Cl)cc1Cc1cc(Cl)ccc1O [Dichlorophene],0.835,1.05,1.3,1.16,0.516,1.18
CC[C@@]1(O)C(=O)OCc2c1cc1n(c2=O)Cc2cc3ccccc3nc2-1 [Camptothecin],3.86,3.88,–,4.14,2.87,3.96
O=C(CC1NCCCC1O)Cn1cnc2cc(Br)c(Cl)cc2c1=O (stereo unspecified) [Halofuginone],3.67,3.22,–,3.62,3.81,3.65
Cn1c(CCCC(=O)O)nc2cc(N(CCCl)CCCl)ccc21 [Bendamustine],0.99,0.793,0.645,0.717,0.64,0.732
N#C[C@H](O[C@@H]1O[C@H](C(=O)O)[C@@H](O)[C@H](O)[C@H]1O)c1ccccc1 [Laetrile],0.989,0.766,–,0.899,0.702,1.45
C[C@]12CC[C@H]3[C@@H](CC[C@@]45O[C@@H]4C(O)=C(C#N)C[C@]35C)[C@@H]1CC[C@@H]2O [Trilostane],1.94,1.35,–,0.851,1.01,1.12
CC(=O)c1c(O)cc(C)oc1=O [Sodium dehydroacetate],0.865,0.572,–,0.998,0.348,0.896
C=CC[C@]1(O)CC[C@H]2[C@@H]3CCC4=CC(=O)CCC4=C3C=C[C@@]21C [Altrenogest],1.11,2.59,–,1.16,0.983,1.02
